This is a sample that favours compounds with a hit; in the whole collection about 2.9% have one here.
ERa coact inh: blocks coactivator binding to human estrogen receptor alpha; P03372; TR-FRET ER-alpha LBD / SRC-1 peptide, estradiol-bound; inhibition, % at 25.6 µM; 86,000 compounds, 1.7% hits; in the data active means inhibition above about 50%;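 further: 0% = receptor plus peptide control and 100% = peptide only without receptor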
HePTP inhibitor: blocks human HePTP tyrosine phosphatase; inhibition, % at 20 µM; P35236; recombinant HePTP phosphatase activity, OD absorbance; 110,000 compounds, 0.64% hits; AID 521; in the data active means inhibition above about 50%;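 further: plate controls were vehicle for no effect and reference inhibitor for full effect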
Target sequence (P35236 whole entry, looked up): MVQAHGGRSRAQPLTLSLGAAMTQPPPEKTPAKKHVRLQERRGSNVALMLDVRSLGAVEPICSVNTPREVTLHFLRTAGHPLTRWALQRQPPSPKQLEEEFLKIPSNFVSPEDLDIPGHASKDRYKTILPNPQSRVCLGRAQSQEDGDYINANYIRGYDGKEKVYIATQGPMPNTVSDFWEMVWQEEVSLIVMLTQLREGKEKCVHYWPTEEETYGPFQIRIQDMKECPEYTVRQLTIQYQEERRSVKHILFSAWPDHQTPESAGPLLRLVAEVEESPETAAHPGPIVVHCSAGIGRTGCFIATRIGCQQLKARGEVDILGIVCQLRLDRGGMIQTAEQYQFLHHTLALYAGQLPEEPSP
ERb SRC1 inh: blocks coactivator binding to human estrogen receptor beta. inhibition, % at 25.6 µM. 86,000 compounds, 1.3% hits. Q92731. AID 633. TR-FRET ER-beta LBD / SRC1-Cy5 peptide binding; receptor agonist-loaded with 1 µM estradiol;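 active means compounds whose percent inhibition of the receptor-coactivator binding signal exceeds about 50% in the single-dose screen, limit read from the data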;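 further: 0% = receptor plus peptide wells without compound and 100% = peptide-only wells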
Candida biofilm: kills Candida albicans biofilms. AID 834. inhibition, % at 6 µM. 85,000 compounds, 0.14% hits. C. albicans biofilm + clotrimazole, Alamar Blue;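 active means inhibition above 20%; inactive means inhibition below 20%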;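 further: preformed 24 hr biofilms exposed to compound for 48 hr; 0% = biofilm without compound and 100% = blank killed by clotrimazole plus chlorhexidine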
Smad3 inh: Smad3 (human) transcription factor binding inhibition; P84022; TR-FRET Smad3/Dy647-FoxH1 peptide binding, europium anti-His; inhibition, % at 25 µM; 88,000 compounds, 0.29% hits; AID 630;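 active means compounds that reduce the energy-transfer binding signal between the protein and its labelled peptide by more than half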;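 further: 0% = Smad3 plus labelled peptide maximal FRET and 100% = peptide-only background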
ERa coact pot: ER-alpha (human) coactivator binding potentiation. 86,000 compounds, 1.3% hits. AID 639. coactivator binding (% of control), % at 25.6 µM. P03372. TR-FRET ERalpha-LBD/SRC-Cy5 coactivator binding, 2 h; 100 = basal binding, no effect; in the data active means activity above about 200%;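 further: binding measured in presence of low estradiol as agonist stimulus; 0% = peptide alone without receptor and 100% = receptor with peptide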
Active calls of the source: *; i = inactive; . = not tested or not shown; [ ] = another dose, or the depositor's remark.

SMILES | ERa coact inh | HePTP inhibitor | ERb SRC1 inh | Candida biofilm | Smad3 inh | ERa coact pot
COC(=O)c1ccc(CSc2ncnc3c2oc2ccccc23)o1 | 41 | -4 | 56*[fluorescence artefact?] | 0 | 62*[fluorescence artefact?] | 234*[fluorescence artefact?]
COCCN1C(=O)c2ccccc2C(C(=O)NCC2CCCO2)C1c1c[nH]c2ccccc12 (stereo not drawn) | -5 | 7 | -2 | 7 | -4 | 109
Cc1cccc(Nc2nn3c(=O)c4ccccc4nc3s2)c1 | 66*[fluorescence artefact?] | . | 58*[fluorescence artefact?] | -2 | -18 | 221*[fluorescence artefact?]
CCNc1ccc(Br)cc(C(=O)/C=C/c2ccccc2Cl)c1=O | 80* | . | 74*[fluorescence artefact?] | 4 | 10 | 94
CC(C)C1=NN2C(=N)/C(=C/c3ccc(-c4ccc([N+](=O)[O-])cc4)o3)C(=O)N=C2S1 | . | 79* | . | . | . | .
COc1ccc(-c2noc(-c3ccc(C)c([N+](=O)[O-])c3)n2)cc1 | . | 12 | . | . | . | .
CCOC(=O)c1c(C)[nH]c(C)c1-c1ccccc1Cl | . | -9 | . | . | . | .
O=c1c2ccccc2nc(CSc2nnnn2-c2ccccc2)n1-c1ccccc1Cl | 78*[fluorescence artefact?] | . | 59*[fluorescence artefact?] | . | 19 | 98
c1ccc(-c2nn3c(-c4ccncc4)nnc3s2)nc1 | 58*[fluorescence artefact?] | 2 | 26 | 11 | 6 | 40
CCOc1ccc2[nH]c(=O)c(CN(Cc3ccc(F)cc3)C(=O)c3ccco3)cc2c1 | 45 | 2 | 20 | 2 | -8 | 77
CCCC1=NN2C(=N)/C(=C/c3ccc(-c4ccc([N+](=O)[O-])cc4Br)o3)C(=O)N=C2S1 | . | 76* | . | . | . | .
COc1cc2c3nnc(-c4ccc(F)cc4)c-3cn(Cc3ccccc3)c2cc1OC | 33 | . | 39 | 14 | -116 | 424*[fluorescence artefact?]
COc1ccc(N(CC(=O)Nc2ccc3ccccc3c2)S(C)(=O)=O)cc1 | . | 1 | . | . | . | .
CCC1CCc2c(sc(NC(=O)c3ccc(Br)o3)c2C(=O)OC)C1 (stereo not drawn) | . | 104* | . | . | . | .
Cc1nn(-c2ccccc2)c(C)c1C(=O)OC/C(O)=C(\C#N)c1nc2ccccc2[nH]1 | 56*[fluorescence artefact?] | 1 | 23 | 3 | 1 | 60
N#Cc1c(SCC(N)=O)nsc1SCc1ccccc1Cl | 11 | 2 | 99*[fluorescence artefact?] | 10 | 5 | 105
COC(=O)COc1ccc(C=C2C(=O)NC(=O)NC2=O)cc1OC | . | -5 | . | . | . | .
Cc1ccc(OCCNC(C)(C)C)c(Cl)c1 | . | -5 | . | . | . | .
COc1ccc(-c2c(C#N)c(SCC(=O)Nc3ccccc3)nc3c2CCCC3)cc1 | 14 | . | 28 | 6 | -2 | 147
CC12CC3CC(C)(C1)CC(C(=O)Nc1nn[nH]n1)(C3)C2 | -4 | 4 | -6 | 5 | -3 | 226*
Cc1c(NC(=S)NCc2ccco2)c(=O)n(-c2ccccc2)n1C | . | -4 | . | . | . | .
O=C(Nc1ccc2oc(-c3ccncc3)nc2c1)c1c(F)c(F)c(F)c(F)c1F | 22 | -2 | 11 | -4 | -22 | 266*
COC(=O)C1=C(C)N(C)C(C)=C(C(=O)OC)C1c1ccccc1 | . | -10 | . | . | . | .
COC(=O)c1c(NC(=O)c2ccccc2OC)sc2c1C(C(=O)OC)CC2 (stereo not drawn) | . | 5 | . | . | . | .
CC(=O)c1ccc(NC(=O)/C=C/c2ccccc2)cc1 | . | -26 | . | . | . | .
SMILES | ERa coact inh | HePTP inhibitor | ERb SRC1 inh | Candida biofilm | Smad3 inh | ERa coact pot
Cc1[nH]c2c(Br)cccc2c1[C@H]1[C@@H](CC#N)C1(C)C | -3 | . | 21 | -4 | -5 | 109
COC(=O)c1cn(NC(=O)c2cc(OC)cc(OC)c2)c(=O)c2ccccc12 | 24 | . | 14 | 5 | -2 | 180
CCOC(=O)c1c(NC(=O)CSc2nc(C)cc(C)c2C#N)sc(C(C)=O)c1C | 61*[fluorescence artefact?] | 7 | 49 | 3 | i | 678*[fluorescence artefact?]
O=C(C1CCCCC1)N1CCN=C1c1ccccc1 | . | 2 | . | . | . | .
O=C(Nc1ccc(-c2nc3ccccc3s2)c(O)c1)c1ccc2c(c1)OCCO2 | . | 68* | . | . | . | .
COCCSc1nc2sc3c(c2c(=O)n1-c1ccccc1)CCN(C)C3 | -1 | 5 | 7 | 7 | -2 | 99
CCC(=Nc1ccc(N)cc1)C1=C(O)C(C(=O)OC)C(C)(C)CC1=O (stereo not drawn) | 3 | 1 | 83*[fluorescence artefact?] | 3 | 1 | 123
CCN(CC)c1ccc(NC(=O)C(C)(C)C)cc1 | . | 3 | . | . | . | .
COc1ccccc1CNC(=O)c1cnccn1 | 61*[fluorescence artefact?] | . | 37 | 2 | 22 | 94
CCc1cc2ccc(OC)cc2nc1SCC(=O)Nc1cc(C)on1 | 24 | 7 | 25 | -5 | -14 | 205*
CCOc1ccccc1C(=O)N/N=C/c1cn(-c2ccccc2)nc1-c1ccc(OC)cc1 | . | -4 | . | . | . | .
Cc1ccccc1C(=O)Nc1cccc(NC(=O)c2ccc(-c3ccc(Br)cc3)o2)c1 | 79*[fluorescence artefact?] | 5 | 44 | 4 | -1 | 67
O=C(Cn1c(=O)n(Cc2ccccc2)c(=O)c2ccccc21)NCc1ccco1 | 6 | . | 8 | . | -4 | 120
Cc1ccc(NC(=O)C(C)Sc2ccc(Cl)cc2)c(C)c1 (stereo not drawn) | . | 11 | . | . | . | .
O=C(Nc1cccc([N+](=O)[O-])c1)c1ccccc1C(F)(F)F | . | 5 | . | . | . | .
C=CCN1C(=O)/C(=C\c2cccc(Cl)c2)C(=O)NC1=S | . | 7 | . | . | . | .
O=C(CSc1ncnc2c1oc1ccccc12)Nc1ccccc1F | 47 | -2 | 55*[fluorescence artefact?] | 4 | 48 | 406*[fluorescence artefact?]
Nc1c(Cl)cc(Cl)cc1C(=O)OCC(=O)NC1CC1 | 40 | . | 55* | 2 | 4 | 59
C=CCOc1ccc(/C=C2\SC(=S)N(c3ccc(OC)cc3)C2=O)cc1OC | . | 8 | . | . | . | .
Cc1onc(-c2ccccc2)c1C(=O)NCC(C)C | . | 103* | . | . | . | .
N#CC1=C(N)OC2=C(CCC/C2=C/c2ccoc2)C1c1ccoc1 (stereo not drawn) | 74* | 20 | 73*[fluorescence artefact?] | 8 | 17 | 36
O=C(Nc1ccccc1C(=O)N1CCN(Cc2ccccc2)CC1)c1ccccc1Cl | . | -3 | . | . | . | .
O=C(Nc1cc(C(F)(F)F)ccc1N1CCOCC1)c1ccc(Cl)c([N+](=O)[O-])c1 | . | 0 | . | . | . | .
COc1cc(C2Nc3ccccc3NC3=C2C(=O)CC(C)(C)C3)cc([N+](=O)[O-])c1O (stereo not drawn) | . | 2 | . | . | . | .
CC(C)(C)c1ccc(-c2nnc3sc(-c4ccccn4)nn23)cc1 | 23 | 11 | 31 | 10 | 8 | 262*

Screening results deposited in PubChem by several laboratories.
